SMILES strings stand for the structures. Activity calls are given as the source filed them.

Test [1] can be described thus: optical density shifts of acrAB sulA E. coli – strain DRC41, OD650, 48 h, E. coli filamentation inducer project, primary screen (AID 1152).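 Also: E. coli MC1000 strain DRC41 lacking acrAB efflux pump and sulA.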 The settings on record: higher = more signal, called active from +8 up or from −8 down.
Test [2] is described as follows: probe aLefty1 binding on compound microarray – biochemical, small-molecule microarray, 635/667 nm fluorescence, primary screen (AID 1153).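 Also: score merges spot fluorescence with signal-to-noise ratio from the scanned slide images.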 As to conditions: higher = more signal.
The nature of test [3]: plasmodial surface anion channel blockers, osmotic lysis – cell-based, P. falciparum Indochina, OD700, 1 h, primary screen (AID 1154). The settings on record: P. falciparum Indochina infected RBC osmotic lysis, higher = more signal, called active from +8 up or from −8 down.
A short description of test [4]: plasmodial surface anion channel blockers, osmotic lysis – cell-based, P. falciparum Indochina, OD700, 2 h, primary screen (AID 1155).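 Also: lysis reports solute entry through the parasite surface anion channel PSAC.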 The settings on record: P. falciparum Indochina infected erythrocytes, higher = more signal, called active from +8 up or from −8 down.
The nature of test [5]: changes in parasitized red cell lysis, either direction – P. falciparum Indochina, OD700, 3 h, PSAC antagonist project, primary screen (AID 1156). The settings on record: P. falciparum-infected erythrocytes, osmotic lysis, higher = more signal, called active from +8 up or from −8 down.
The nature of test [6]: plasmodial surface anion channel blockers, osmotic lysis – cell-based, P. falciparum Indochina, OD700, 18 h, primary screen (AID 1157). The settings on record: P. falciparum Indochina infected erythrocytes, osmotic lysis OD700, 18 h; higher = more signal, called active from +8 up or from −8 down.
The nature of test [7]: S6 kinase pathway phospho-S6 level changes – cell-based, A549, cytoblot, luminescence, serum-stimulated, primary screen (AID 1158).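 Also: serum-stimulated A549 lung adenocarcinoma cells; signal is phosphorylated S6 detected by cytoblot immunostaining with HRP secondary.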 As to conditions: 5 h, higher = more signal.
The target in test [8] is NADPH oxidase 2 (Homo sapiens) (UniProt P04839). Put plainly: compounds shifting NOX2 Amplex Red fluorescence – cell-based, HEK293-NOX2, PMA-stimulated, NOX inhibitor project, primary screen (AID 1159). Also: test concentration not given here. As to conditions: 45 min, higher = more signal, called active from +8 up or from −8 down.
Test [9] deals with NADPH oxidase 4 (Homo sapiens) (UniProt Q9NPH5). Put plainly: compounds shifting NOX4 Amplex Red fluorescence – cell-based, HEK293-NOX4, tetracycline-induced, NOX inhibitor project, primary screen (AID 1160). As to conditions: HEK293-NOX4, Amplex Red H2O2 fluorescence, 45 min; higher = more signal, called active from +8 up or from −8 down.
Test [10] addresses NADPH oxidase 5 (Homo sapiens) (UniProt Q96PH1). Kind of test: compounds shifting NOX5 Amplex Red fluorescence – cell-based, HEK293-NOX5, NOX inhibitor project, primary screen (AID 1161). The settings on record: HEK293-NOX5, ionomycin, 45 min, higher = more signal.
Test [11] in a line: compound effects on lung adenocarcinoma cell viability – A549, calcein-AM fluorescence, 48 h, basal, profiling panel (AID 1162). Also: test concentration not given here. The settings on record: higher = more signal.
A short description of test [12]: compound effects on differentiated 3T3-L1 adipocyte viability – cell-based, 3T3-L1 adipocytes, calcein-AM fluorescence, 48 h, basal, profiling panel (AID 1163). Also: test concentration not given here. The settings on record: 3T3-L1 adipocytes viability, higher = more signal.
The nature of test [13]: compound effects on hepatocellular carcinoma cell viability – HepG2, calcein-AM fluorescence, 48 h, basal, profiling panel (AID 1164). Also: test concentration not given here. As to conditions: higher = more signal.
Test [14] can be described thus: compound effects on multiple myeloma cell viability – MM1S, calcein-AM fluorescence, 48 h, basal, profiling panel (AID 1165).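 Also: viability of MM1S multiple myeloma cells under basal unstimulated conditions; test concentration not given here.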 The settings on record: higher = more signal.
Test [15] is described as follows: calcein-AM signal in unstimulated myeloma cells – cell-based, calcein-AM fluorescence, 48 h, PK04 Diversity Set, profiling panel (AID 1166).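 Also: cells grown under basal conditions without added stimulus; test concentration not given here.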 As to conditions: RPMI8226 myeloma viability, higher = more signal.
A short description of test [16]: JC-1 mitochondrial signal, unstimulated HepG2 cells – cell-based, JC-1 fluorescence, 24 h, 100 nL compound, profiling panel (AID 1167). Also: test concentration not given here. As to conditions: HepG2 mitochondrial potential, higher = more signal.
A short description of test [17]: JC-1 mitochondrial signal, unstimulated adipocytes – cell-based, JC-1 fluorescence, 3T3-L1 adipocytes, 24 h, 100 nL compound, profiling panel (AID 1168). Also: test concentration not given here. As to conditions: JC-1 mitochondrial fluorescence, higher = more signal, called active from +8 up or from −8 down.
The nature of test [18]: JC-1 mitochondrial signal, unstimulated myeloma cells – cell-based, JC-1 fluorescence, RPMI8226, 24 h, 100 nL compound, profiling panel (AID 1169). Also: test concentration not given here. The settings on record: JC-1 mitochondrial potential fluorescence, higher = more signal.
A short description of test [19]: JC-1 mitochondrial signal, unstimulated MM1S myeloma – cell-based, JC-1 fluorescence, 24 h, 100 nL compound, profiling panel (AID 1170). Also: test concentration not given here. As to conditions: MM1S mitochondrial potential, higher = more signal.
Test [20] is described as follows: resazurin metabolic signal in A549 cells – cell-based, resazurin fluorescence, 24 h, PK04 Diversity Set, profiling panel (AID 1171). Also: test concentration not given here. As to conditions: A549 viability, higher = more signal, called active from +8 up or from −8 down.

NADPH oxidase 2 (Homo sapiens), sequence (P04839 whole entry, looked up): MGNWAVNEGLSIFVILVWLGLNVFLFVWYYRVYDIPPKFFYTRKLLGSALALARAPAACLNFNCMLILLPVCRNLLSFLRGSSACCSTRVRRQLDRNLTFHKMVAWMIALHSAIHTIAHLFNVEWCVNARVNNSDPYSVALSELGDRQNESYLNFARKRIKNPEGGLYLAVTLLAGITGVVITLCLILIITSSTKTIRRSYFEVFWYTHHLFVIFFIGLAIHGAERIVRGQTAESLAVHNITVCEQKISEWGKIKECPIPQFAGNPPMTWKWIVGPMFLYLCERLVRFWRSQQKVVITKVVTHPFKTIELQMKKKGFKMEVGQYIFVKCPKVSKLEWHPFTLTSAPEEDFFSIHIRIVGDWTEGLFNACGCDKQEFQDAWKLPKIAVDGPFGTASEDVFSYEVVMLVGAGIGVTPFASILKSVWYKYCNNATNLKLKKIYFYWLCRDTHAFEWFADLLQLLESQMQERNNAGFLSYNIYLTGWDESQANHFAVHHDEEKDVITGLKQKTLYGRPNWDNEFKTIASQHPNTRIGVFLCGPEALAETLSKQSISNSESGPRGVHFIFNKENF
NADPH oxidase 4 (Homo sapiens), sequence (Q9NPH5 whole entry, looked up): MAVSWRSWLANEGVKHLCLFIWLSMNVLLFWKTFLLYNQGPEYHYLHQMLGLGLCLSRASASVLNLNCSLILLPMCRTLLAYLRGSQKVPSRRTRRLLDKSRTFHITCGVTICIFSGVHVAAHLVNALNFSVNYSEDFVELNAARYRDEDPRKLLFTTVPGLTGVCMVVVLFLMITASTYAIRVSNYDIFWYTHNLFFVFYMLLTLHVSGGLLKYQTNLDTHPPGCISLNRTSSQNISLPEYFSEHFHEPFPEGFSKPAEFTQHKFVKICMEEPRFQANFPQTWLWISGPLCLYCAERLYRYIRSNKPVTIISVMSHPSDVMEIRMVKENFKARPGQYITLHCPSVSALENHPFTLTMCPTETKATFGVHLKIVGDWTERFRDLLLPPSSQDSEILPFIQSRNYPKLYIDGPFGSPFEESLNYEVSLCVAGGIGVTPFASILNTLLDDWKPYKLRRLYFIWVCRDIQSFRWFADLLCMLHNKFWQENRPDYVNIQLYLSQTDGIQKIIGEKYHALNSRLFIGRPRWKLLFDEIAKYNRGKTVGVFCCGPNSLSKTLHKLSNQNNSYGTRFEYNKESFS
NADPH oxidase 5 (Homo sapiens), sequence (Q96PH1 whole entry, looked up): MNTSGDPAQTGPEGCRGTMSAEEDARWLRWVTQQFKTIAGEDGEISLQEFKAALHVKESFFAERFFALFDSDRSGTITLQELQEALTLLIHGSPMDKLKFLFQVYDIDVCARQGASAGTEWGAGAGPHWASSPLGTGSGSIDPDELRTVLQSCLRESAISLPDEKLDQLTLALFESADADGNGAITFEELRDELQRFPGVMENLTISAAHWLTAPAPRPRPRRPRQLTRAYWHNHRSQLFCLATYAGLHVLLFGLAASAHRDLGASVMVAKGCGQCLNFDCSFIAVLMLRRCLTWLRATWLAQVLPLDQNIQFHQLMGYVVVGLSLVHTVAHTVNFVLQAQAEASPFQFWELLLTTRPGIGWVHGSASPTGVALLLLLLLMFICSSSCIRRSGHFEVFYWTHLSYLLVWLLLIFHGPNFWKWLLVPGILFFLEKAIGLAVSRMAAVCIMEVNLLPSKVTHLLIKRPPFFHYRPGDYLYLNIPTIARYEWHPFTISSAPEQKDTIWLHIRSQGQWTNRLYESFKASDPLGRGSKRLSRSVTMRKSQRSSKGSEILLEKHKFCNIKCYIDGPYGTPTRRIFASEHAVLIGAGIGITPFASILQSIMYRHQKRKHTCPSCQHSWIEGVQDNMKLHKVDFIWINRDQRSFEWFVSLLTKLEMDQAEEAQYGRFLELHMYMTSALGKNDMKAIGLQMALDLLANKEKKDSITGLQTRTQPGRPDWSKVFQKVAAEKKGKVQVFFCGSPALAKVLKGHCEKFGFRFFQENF

For `Cc1cc2c(nc1C)CCCCN2CC(C)ON=C1[C@H]2CCn3c(=O)n(-c4ccccc4)c(=O)n3[C@H]2[C@H](O)[C@@H]2O[C@H]12` (stereo not given in full), the z-score is 1.03 (inactive) in test [1]; 0.683 (inactive) in test [3]; 0.0165 (inactive) in test [4]; 0.417 (inactive) in test [5]; 0.122 (inactive) in test [6]; 0.0162 in test [7]. Also, the z-score in test [8] was -1.86 (inactive); in [9] it was -0.0659 (inactive); in test [10], 0.168; in test [11] it was -0.333; in [12], -0.0663; in test [13], 0.305. Moreover, the z-score in [14] is -0.767; in [15], -1.21; in test [16], -0.439; in test [17], -0.521 (inactive); in [18], 0.407; in test [19], -0.974. For the same compound, the z-score in test [20] was -1.53 (inactive). The composite z-score in [2] is -0.0536.
Take `CCO[C@H](c1cc(OC)cc([N+](=O)[O-])c1OC)[C@H](C)C=CCC(=O)OC`: the z-score in test [1] is 0.722 (inactive); in [3] it was 0.905 (inactive); in test [4] it was -0.222 (inactive); in test [5], -0.361 (inactive); in test [6], 0.148 (inactive); in test [7], -0.168. In addition, the z-score in [8] is -0.295 (inactive); in test [9], 0.276 (inactive); in test [10] it was 0.893; in test [11], 1.23; in [12], -0.629; in test [13], 0.381. The z-score in [14] was 1.02; in [15], 0.799; in test [16], 0.879; in test [17], 0.269 (inactive); in [18] it was 0.752; in [19] it was -0.929. Also, in test [20], the z-score is -0.625 (inactive). The composite z-score in test [2] was -0.202.
`C=CC1=C[C@H](O)[C@@H]2O[C@@H]2C12OCCCO2`: the z-score is 0.104 (inactive) in test [1]; -0.179 (inactive) in test [3]; 0.191 (inactive) in test [4]; -0.264 (inactive) in [5]; -0.121 (inactive) in test [6]; -0.495 in test [7]. Besides, the z-score was -1.11 (inactive) in test [8]; 0.617 (inactive) in test [9]; 0.629 in [10]; -0.375 in test [11]; -0.564 in [12]; -0.0684 in test [13]. Further, the z-score in test [14] was -0.705; in [15], 0.265; in test [16], -0.977; in [17], -0.729 (inactive); in test [18], -0.371; in test [19] it was -0.361. Also, in [20], the z-score is 0.0527 (inactive). Moreover, the composite z-score in test [2] is -0.275.
`O=C1C[C@@H](O)[C@@H](O)[C@@H]2[C@@H]3C(=O)N(c4cccc(Oc5ccccc5)c4)C(=O)[C@@H]3CC[C@H]12`: the z-score in test [1] was -0.367 (inactive); in test [3], 0.429 (inactive); in test [4], 0.0618 (inactive); in test [5], -0.195 (inactive); in test [6], -0.0653 (inactive); in test [7] it was -0.875. Further, the z-score in test [8] was -0.0166 (inactive); in test [9] it was 0.6 (inactive); in [10], 0.124; in test [11] it was -0.0402; in test [12], -0.231; in test [13] it was 0.0658. Further, the z-score in test [14] is 0.258; in [15], -0.0527; in test [16], -0.101; in test [17] it was -1.02 (inactive); in [18], -0.308; in test [19] it was 0.258. In test [20], the z-score was 0.16 (inactive). Also, in test [2], the composite z-score was found to be 0.0446.
On to `CC(C)CON=C1C[C@@H](O)[C@@H](O)[C@@H]2[C@@H]3C(=O)N(C4CCCCC4)C(=O)[C@@H]3CC[C@H]12`, for which the z-score in test [1] is 0.539 (inactive); in test [3], -0.172 (inactive); in test [4], 0.193 (inactive); in test [5], 0.168 (inactive); in [6], 0.0575 (inactive); in test [7], -0.545. The z-score in test [8] was -0.671 (inactive); in test [9] it was -0.118 (inactive); in [10], -0.246; in [11], 0.325; in [12], 0.274; in [13], 0.232. For the same compound, the z-score is 0.768 in test [14]; -0.909 in test [15]; -0.357 in test [16]; 0.0297 (inactive) in test [17]; 0.0139 in test [18]; -0.0788 in [19]. In addition, the z-score in test [20] was -0.318 (inactive). In addition, the composite z-score in [2] is -0.101.
Take `COC(=O)CC=C[C@@H](C)[C@@H](C=NOC[C@H]1O[C@H](c2ccccc2)C=C[C@@H]1Oc1ccc(OC)cc1)NS(=O)(=O)c1ccc(C)cc1`: the z-score is -0.272 (inactive) in [1]; 4.79 (inactive) in test [3]; 1.56 (inactive) in [4]; 0.949 (inactive) in test [5]; 0.857 (inactive) in [6]; 0.0859 in test [7]. The z-score in [8] was -0.273 (inactive); in test [9], 0.0179 (inactive); in test [10], -0.523; in [11] it was -1.31; in [12], -0.486; in [13], -0.43. The z-score is -1.7 in test [14]; -1.2 in test [15]; 0.0495 in [16]; -1.06 (inactive) in test [17]; 0.689 in [18]; -0.077 in test [19]. For the same compound, the z-score in test [20] was -0.374 (inactive). In test [2], this compound showed a composite z-score of -0.147.
In the case of `CC(CCN1CCCCc2nc(C)c(C)cc21)=NO[C@@H](C)c1cn([C@H](CO)Cc2ccccc2)nn1`, the z-score is 0.72 (inactive) in test [1]; 2.04 (inactive) in test [3]; 0.32 (inactive) in test [4]; 0.729 (inactive) in test [5]; 0.367 (inactive) in test [6]; -0.11 in test [7]. The z-score is -2.09 (inactive) in [8]; -0.106 (inactive) in test [9]; -0.199 in test [10]; 0.455 in test [11]; -0.374 in test [12]; 0.0163 in test [13]. For the same compound, the z-score in test [14] is 0.313; in [15], 0.307; in test [16], -1.33; in test [17], -0.151 (inactive); in [18], 0.878; in [19] it was -0.859. Besides, the z-score in test [20] was -0.32 (inactive). The composite z-score in test [2] is 0.0618.
For `COC(=O)CC=C[C@@H](C)[C@@H](C=NO[C@H](C)c1cn([C@H](CO)Cc2ccccc2)nn1)NS(=O)(=O)c1ccc(C)cc1`, the z-score in [1] is -0.0528 (inactive); in test [3], 2.17 (inactive); in [4], 0.674 (inactive); in test [5] it was 0.605 (inactive); in [6], 0.22 (inactive); in [7] it was -1.07. Further, the z-score is 0.679 (inactive) in test [8]; 0.685 (inactive) in test [9]; -0.0369 in [10]; -0.775 in test [11]; -0.0125 in [12]; -0.647 in [13]. Moreover, the z-score in test [14] was -0.0023; in [15], -0.254; in [16] it was -0.416; in test [17] it was -2.46 (inactive); in [18] it was 0.696; in [19] it was 0.571. The z-score in test [20] is -0.102 (inactive). In test [2], this compound gave a composite z-score of 0.173.
Take `CCN1C(=O)[C@H]2[C@H]3[C@H](O)[C@H](O)CC(=NO[C@@H](C)c4cn([C@H](CO)Cc5ccccc5)nn4)[C@@H]3CC[C@H]2C1=O`: the z-score in test [1] is 0.115 (inactive); in test [3], 0.202 (inactive); in test [4], 0.453 (inactive); in test [5], 0.357 (inactive); in test [6], 0.146 (inactive); in [7], -0.66. Further, the z-score is 0.0799 (inactive) in [8]; -2.08 (inactive) in test [9]; 0.0391 in [10]; -0.293 in test [11]; 0.0248 in [12]; -0.644 in test [13]. Besides, the z-score in [14] was -1.59; in [15] it was -0.784; in test [16], -0.559; in [17] it was -1.49 (inactive); in test [18], 0.695; in test [19], 0.0117. Moreover, in [20], the z-score is -0.499 (inactive). In test [2], this compound yielded a composite z-score of 0.0618.
